Outcome and AC50 data for four molecules are collected here from PubChem BioAssay (EPA / NIEHS).

The AC50 is the concentration giving half of the maximal activity seen.

The structures appear in SMILES notation. The source made the active and inactive calls. How the source made its calls: active means hit-call score of the fitted dose curve at least 0.9, where 1 is the maximum; inactive means score below 0.9.

Test [1] in a line: ATG_CRE_CIS: Attagene CIS-FACTORIAL HepG2 Assay for human cAMP Responsive Element (CRE) binding protein 3 (AID 2282926). The settings on record: HepG2 CRE cis-reporter, Attagene multiplexed mRNA; actives raise or lower the signal. In outline:
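Endogenous transcription factor activity read via CRE-regulated reporter transcripts in transfected HepG2 cells. After 24 h exposure, RNA was reverse-transcribed, amplified, fluorescently labelled and sized by capillary electrophoresis; gain or loss fitted against DMSO.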

Test [2] concerns the target CCAAT/enhancer-binding protein beta (Homo sapiens) (UniProt P17676). Description: ATG_C_EBP_CIS: Attagene CIS-FACTORIAL HepG2 Assay for human CCAAT/Enhancer Binding Protein (C/EBP) beta (AID 2282927). The following applies: HepG2 Attagene cis-factorial transcription factor reporter; actives raise or lower the signal. The essentials:
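HepG2 transiently transfected with multiplexed reporter units under cis-regulatory promoters reporting endogenous C/EBPb activity. After 24 h exposure, reporter mRNA assayed by RT-PCR, fluorescent labelling, HpaI digestion and capillary electrophoresis; bidirectional fitting versus DMSO.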

Test [3] in a line: ATG_CMV_CIS: Attagene CIS-FACTORIAL HepG2 Assay for human CMV (Internal Marker) (AID 2282928).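 Further: endpoint acts as a background internal control marker rather than a target.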 The following applies: HepG2 CMV promoter reporter, transcription factor profiling; actives raise or lower the signal. In outline: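 Readout: fluorescent reporter cDNA fragments separated by capillary electrophoresis after RT-PCR and HpaI cut. Cells: HepG2 carrying transfected cis-promoter reporter constructs, dosed 24 h. Endpoint serves as background internal-marker control, fit bidirectionally versus DMSO.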

Test [4] in a line: ATG_DR4_LXR_CIS: Attagene CIS-FACTORIAL HepG2 Assay for human Liver X Receptor (LXR), DR4 submotif (AID 2282929). The following applies: HepG2 Attagene DR4 cis-reporter, mRNA transcription; actives raise or lower the signal. In outline:
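HepG2, transient MRTU transfection, cis-element (DR4) promoter; 24 h compound exposure; total RNA → oligo(dT) RT → PCR → 6-FAM primer extension → HpaI cut → CE. Gain/loss vs DMSO, bidirectional fit.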

In test [5] the target is Aryl hydrocarbon receptor (Homo sapiens) (UniProt P35869). Description: ATG_Ahr_CIS: Attagene CIS-FACTORIAL HepG2 Assay for human Aryl Hydrocarbon Receptor (Ahr) (AID 2282930). The following applies: HepG2 AhR cis-factorial reporter transcription; actives raise or lower the signal. In outline:
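HepG2 cells transiently transfected with cis-element-driven multiplexed reporter units; endogenous AhR activity read as reporter mRNA 24 h after dosing, via RT-PCR, 6-FAM labelling, HpaI digestion and capillary electrophoresis. Bidirectional fit relative to DMSO.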

Test [6] is described as follows: ATG_AP_1_CIS: Attagene CIS-FACTORIAL HepG2 Assay for human Activator Protein 1 (AP-1) (AID 2282931). The following applies: HepG2 Attagene cis-factorial AP-1 reporter mRNA; actives raise or lower the signal. In outline:
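Transient MRTU transfection of HepG2 → 24 h chemical treatment → RNA isolation, RT-PCR, 6-FAM labelling, HpaI digest → capillary electrophoresis. Fit: bidirectional, DMSO negative control.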

Test [7] is described as follows: ATG_AP_2_CIS: Attagene CIS-FACTORIAL HepG2 Assay for human Activator Protein 2 (AP-2) (AID 2282932). The settings on record: HepG2 AP-2 cis-reporter, Attagene transcription factor profiling; actives raise or lower the signal. The essentials:
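Read-out: fluorescent reporter mRNA via RT-PCR and capillary electrophoresis, 24 h post-dose in transiently transfected HepG2. Endogenous factors drive cis-promoter reporters; gain or loss of signal fitted bidirectionally against DMSO.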

Test [8] is described as follows: ATG_BRE_CIS: Attagene CIS-FACTORIAL HepG2 Assay for human Bone Morphogenetic Protein (BMP) Response Element (BRE) (AID 2282933). The following applies: HepG2 BMP response element reporter, Attagene transcription factor profiling; actives raise or lower the signal. In outline:
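A HepG2 multiplex reporter system measured inducible reporter mRNA 24 h post-dosing. Detection: RT-PCR, 6-FAM primer extension, HpaI digestion, capillary electrophoresis. Activity fitted bidirectionally relative to DMSO.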

For test [9], the target named is Transcription factor E2F1 (Homo sapiens) (UniProt Q01094). Description: ATG_E2F_CIS: Attagene CIS-FACTORIAL HepG2 Assay for human E2F Transcription Factor 1 (AID 2282935). The following applies: HepG2 Attagene cis-reporter, E2F reporter RNA transcripts; actives raise or lower the signal. The essentials: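 Transient MRTU transfection of HepG2; 24 h compound exposure; RNA → oligo(dT) RT → PCR → FAM label → HpaI cut → CE fluorescence. Gain/loss of signal fit against DMSO.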
Sequence of Transcription factor E2F1 (Homo sapiens) (Q01094 whole entry, looked up): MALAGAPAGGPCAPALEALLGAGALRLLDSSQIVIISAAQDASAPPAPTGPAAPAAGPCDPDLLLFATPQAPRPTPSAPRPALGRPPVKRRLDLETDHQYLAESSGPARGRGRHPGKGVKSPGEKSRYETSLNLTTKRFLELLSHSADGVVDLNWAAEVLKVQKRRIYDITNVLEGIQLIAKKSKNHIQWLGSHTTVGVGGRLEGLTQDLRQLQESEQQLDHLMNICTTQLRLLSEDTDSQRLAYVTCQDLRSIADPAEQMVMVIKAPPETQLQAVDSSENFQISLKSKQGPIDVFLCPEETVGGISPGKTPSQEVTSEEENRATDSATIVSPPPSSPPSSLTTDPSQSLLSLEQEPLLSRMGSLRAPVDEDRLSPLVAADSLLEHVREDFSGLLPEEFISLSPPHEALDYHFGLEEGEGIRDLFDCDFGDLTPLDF

Test [10] is described as follows: ATG_E_Box_CIS: Attagene CIS-FACTORIAL HepG2 Assay for human Enhancer Box (E-box) (AID 2282936). The following applies: HepG2 E-box cis-reporter transcription, actives raise or lower the signal. In outline: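 Transiently transfected HepG2, endogenous TF-driven reporters, 24 h dosing. Readout: RT-PCR plus capillary electrophoresis of fluorescent reporter fragments. Gain or loss of signal fitted bidirectionally against DMSO baseline.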

Test [11] can be described thus: ATG_M_61_CIS: Attagene CIS-FACTORIAL HepG2 Assay for M61 Transcription Factor (Internal Marker) (AID 2282937). The settings on record: HepG2 Attagene CIS-FACTORIAL M61 internal marker reporter; actives raise or lower the signal. In outline: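 Human liver HepG2, transient MRTU transfection (cis promoter elements), 24 h compound. Total RNA → oligo(dT) RT → PCR → FAM label → HpaI → CE. Internal background marker; bidirectional fitting, DMSO = baseline.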

Test [12] is described as follows: ATG_EGR_CIS: Attagene CIS-FACTORIAL HepG2 Assay for human Early Growth Response 1 (EGR1) (AID 2282938). The following applies: HepG2 Attagene CIS-FACTORIAL EGR reporter mRNA; actives raise or lower the signal. In outline:
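Transient transfection of human HepG2 with multiple cis-regulated reporter units, chemical exposure 24 h, total RNA isolated. Reverse transcription, PCR, fluorescent labelling and capillary electrophoresis quantify reporter transcripts; activity fitted bidirectionally against DMSO.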

A short description of test [13]: ATG_M_19_CIS: Attagene CIS-FACTORIAL HepG2 Assay for M19 Transcription Factor (Internal Marker) (AID 2282939). The following applies: HepG2 Attagene CIS-FACTORIAL M19 internal marker reporter; actives raise or lower the signal. The essentials:
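Chemical-treated HepG2 (24 h) with MRTU constructs; reporter transcripts detected by fluorescent RT-PCR fragment analysis on capillary electrophoresis. Internal background marker, DMSO as baseline.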

The nature of test [14]: ATG_ERE_CIS: Attagene CIS-FACTORIAL HepG2 Assay for Estrogen Response Element (ERE) (AID 2282940). The settings on record: HepG2 ERE cis-reporter, Attagene RNA transcript; actives raise or lower the signal. In outline: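 Human liver cells (HepG2) bearing transiently transfected, promoter-regulated reporter units were exposed 24 h. Reporter mRNA induction was detected by capillary electrophoresis of labelled RT-PCR products and fitted bidirectionally to DMSO.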

The nature of test [15]: ATG_Ets_CIS: Attagene CIS-FACTORIAL HepG2 Assay for human Erythroblast Transformation Specific (ETS) (AID 2282941). The settings on record: HepG2 ETS cis-reporter transcription, actives raise or lower the signal. The essentials: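 RT-PCR/capillary electrophoresis fluorescence read-out of reporter mRNA; HepG2 transient multi-reporter transfection; 24 h compound exposure; gain or loss of signal fitted bidirectionally relative to DMSO.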

Test [16] deals with Hepatocyte nuclear factor 3-beta (Homo sapiens) (UniProt Q9Y261). Description: ATG_FoxA2_CIS: Attagene CIS-FACTORIAL HepG2 Assay for human Forkhead box A2 (FOXA2) (AID 2282942). The settings on record: HepG2 cis-reporter transcription factor activity, 24 h; actives raise or lower the signal. The essentials:
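Transient MRTU transfection of HepG2 liver cells; 24 h treatment; total RNA → oligo(dT) RT → PCR → FAM primer extension → HpaI cut → CE. Bidirectional fit vs DMSO.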

A short description of test [17]: ATG_FoxO_CIS: Attagene CIS-FACTORIAL HepG2 Assay for human Forkhead box O (FoxO) (AID 2282943). The following applies: HepG2 Attagene cis-reporter, FoxO element, mRNA; actives raise or lower the signal. The essentials:
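HepG2 cells transiently transfected with cis-element-driven reporter units report endogenous FoxO activity. After 24 h chemical exposure, reporter mRNA quantified by RT-PCR, fluorescent labeling, HpaI digestion and capillary electrophoresis; bidirectional fit versus DMSO.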

Test [18] can be described thus: ATG_GATA_CIS: Attagene CIS-FACTORIAL HepG2 Assay for human GATA Binding Protein (AID 2282944). The following applies: HepG2 GATA cis-element reporter, Attagene multiplex mRNA; actives raise or lower the signal. The essentials: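 Transfected cis-reporter HepG2 cells were treated with chemicals for 24 hours. Total RNA was then converted to cDNA, amplified with reporter-specific primers and analysed by fluorescent capillary electrophoresis, using DMSO-treated wells as baseline.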

Test [19] is described as follows: ATG_GLI_CIS: Attagene CIS-FACTORIAL HepG2 Assay for human Zinc Finger Protein GLI1 (AID 2282945). The following applies: HepG2, Attagene cis-factorial reporter mRNA, GLI element; actives raise or lower the signal. The essentials: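 Transiently transfected HepG2 cells report endogenous transcription factor activity via cis-element-driven reporter units. After 24 h compound exposure, reporter mRNA was measured by RT-PCR with capillary electrophoresis; bidirectional fitting against DMSO baseline.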

Test [20] concerns the target Retinoic acid receptor alpha (Homo sapiens) (UniProt P10276). Description: ATG_DR5_RAR_CIS: Attagene CIS-FACTORIAL HepG2 Assay for human Retinoic Acid Receptor Alpha (RARE), DR5 submotif (AID 2282934). The settings on record: HepG2 Attagene cis-factorial RARE DR5 reporter, mRNA; actives raise or lower the signal. In outline: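 HepG2 cells transiently transfected with multiplexed reporter units; DR5 cis-element drives reporter through endogenous transcription factors. After 24 h dosing, reporter mRNA quantified by RT-PCR, fluorescent labeling, HpaI digestion and capillary electrophoresis; bidirectional fitting versus DMSO.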

Sequence of CCAAT/enhancer-binding protein beta (Homo sapiens) (P17676 whole entry, looked up): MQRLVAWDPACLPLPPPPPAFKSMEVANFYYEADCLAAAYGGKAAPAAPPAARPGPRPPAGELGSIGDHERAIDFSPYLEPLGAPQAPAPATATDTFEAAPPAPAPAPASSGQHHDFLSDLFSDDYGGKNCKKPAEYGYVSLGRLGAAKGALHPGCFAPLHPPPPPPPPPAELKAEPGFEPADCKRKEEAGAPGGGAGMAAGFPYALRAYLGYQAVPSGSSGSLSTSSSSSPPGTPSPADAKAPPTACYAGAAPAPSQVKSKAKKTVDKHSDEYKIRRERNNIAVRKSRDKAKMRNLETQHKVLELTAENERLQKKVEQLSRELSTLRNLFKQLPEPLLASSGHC
Sequence of Hepatocyte nuclear factor 3-beta (Homo sapiens) (Q9Y261 whole entry, looked up): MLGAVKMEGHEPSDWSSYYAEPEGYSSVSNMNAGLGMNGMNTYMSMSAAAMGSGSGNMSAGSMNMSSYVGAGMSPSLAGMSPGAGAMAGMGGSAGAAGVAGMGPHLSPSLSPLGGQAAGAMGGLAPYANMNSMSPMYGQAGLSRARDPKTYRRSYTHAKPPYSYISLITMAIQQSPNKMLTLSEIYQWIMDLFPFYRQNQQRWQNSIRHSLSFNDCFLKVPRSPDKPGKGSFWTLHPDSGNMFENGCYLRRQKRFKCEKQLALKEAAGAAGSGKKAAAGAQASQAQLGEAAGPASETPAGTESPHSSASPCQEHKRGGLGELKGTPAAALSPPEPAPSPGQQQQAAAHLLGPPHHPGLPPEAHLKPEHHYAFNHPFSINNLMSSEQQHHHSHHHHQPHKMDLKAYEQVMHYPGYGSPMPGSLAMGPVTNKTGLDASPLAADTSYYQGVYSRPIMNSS
Sequence of Aryl hydrocarbon receptor (Homo sapiens) (P35869 whole entry, looked up): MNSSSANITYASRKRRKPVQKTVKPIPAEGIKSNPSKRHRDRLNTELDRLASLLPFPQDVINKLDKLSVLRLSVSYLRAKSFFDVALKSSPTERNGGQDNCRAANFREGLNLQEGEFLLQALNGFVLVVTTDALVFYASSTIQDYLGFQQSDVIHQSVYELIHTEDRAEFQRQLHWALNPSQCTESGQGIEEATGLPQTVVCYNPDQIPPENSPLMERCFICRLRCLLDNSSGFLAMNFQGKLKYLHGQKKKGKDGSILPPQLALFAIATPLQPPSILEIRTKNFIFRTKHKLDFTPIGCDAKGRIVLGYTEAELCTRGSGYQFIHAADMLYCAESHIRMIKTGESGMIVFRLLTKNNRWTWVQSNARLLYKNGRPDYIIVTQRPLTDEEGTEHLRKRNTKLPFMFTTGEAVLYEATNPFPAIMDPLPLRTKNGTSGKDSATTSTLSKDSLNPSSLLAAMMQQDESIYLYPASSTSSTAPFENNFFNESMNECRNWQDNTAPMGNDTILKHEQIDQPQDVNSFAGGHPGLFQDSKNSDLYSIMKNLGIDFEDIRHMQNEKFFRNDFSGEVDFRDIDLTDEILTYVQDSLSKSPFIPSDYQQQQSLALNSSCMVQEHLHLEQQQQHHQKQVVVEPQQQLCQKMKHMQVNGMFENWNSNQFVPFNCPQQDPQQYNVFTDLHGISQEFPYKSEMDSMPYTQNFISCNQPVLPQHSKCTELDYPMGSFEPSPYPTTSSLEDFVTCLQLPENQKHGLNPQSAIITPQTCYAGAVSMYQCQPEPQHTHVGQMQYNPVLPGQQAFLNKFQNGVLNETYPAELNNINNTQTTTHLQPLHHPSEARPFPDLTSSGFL
Sequence of Retinoic acid receptor alpha (Homo sapiens) (P10276 whole entry, looked up): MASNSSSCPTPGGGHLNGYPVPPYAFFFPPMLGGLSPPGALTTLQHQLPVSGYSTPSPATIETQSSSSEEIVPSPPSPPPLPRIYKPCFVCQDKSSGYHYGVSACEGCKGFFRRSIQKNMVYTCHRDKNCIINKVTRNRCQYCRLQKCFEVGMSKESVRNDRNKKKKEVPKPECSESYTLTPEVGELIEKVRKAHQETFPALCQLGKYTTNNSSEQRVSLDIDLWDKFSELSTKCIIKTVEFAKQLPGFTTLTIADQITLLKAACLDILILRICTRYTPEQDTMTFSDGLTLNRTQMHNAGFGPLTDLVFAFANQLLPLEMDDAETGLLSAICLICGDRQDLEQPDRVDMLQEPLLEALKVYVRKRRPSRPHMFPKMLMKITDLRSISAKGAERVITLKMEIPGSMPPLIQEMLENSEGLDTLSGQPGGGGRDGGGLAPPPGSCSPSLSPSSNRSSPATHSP

Turning to `CCCCCCCCCCCCCCCCOS(=O)(=O)O`, the molecule was called inactive in test [1], in test [2], in test [3], in test [5], in test [7] and in test [8]. Moreover, the outcome in test [9], in test [11], in test [12], in test [13], in test [14] and in test [15] was inactive. For the same molecule, the result in [16], in [17], in test [18] and in test [19] was inactive. Also, the AC50 in [4] is 24.5 µM (active); in test [6], 28.5 µM (active); in test [10] it was 25.8 µM (active).

As to `CCCCCCOC(=O)CC(CC(=O)OCCCCCC)(OC(=O)CCC)C(=O)OCCCCCC`, the molecule was called inactive in test [1], in [3], in [4], in [5], in [6] and in test [7]. Besides, the result in [8], in test [20], in [9], in test [10], in test [11] and in [13] was inactive. For the same molecule, the result in [14], in test [15], in test [16], in test [17], in test [18] and in test [19] was inactive.

For the molecule `CCCC(CCC)C(=O)O`, the molecule was called inactive in [1], in [2], in test [3], in [5], in [6] and in [7]. The call in [8], in test [10], in [11], in test [12], in [13] and in test [14] was inactive. Moreover, the molecule was classed as inactive in test [15], in test [17], in [18] and in test [19].

In the case of `CCCCC(CC)C(=O)OCCOCCOCCOC(=O)C(CC)CCCC` (stereo unspecified), the outcome in test [1], in [2], in test [3], in [6], in test [7] and in [8] was inactive. Also, the call in test [20], in [10], in test [11], in [12], in test [13] and in test [14] was inactive. For the same molecule, the molecule was classed as inactive in test [15], in test [16], in test [17], in [18] and in test [19]. Moreover, in test [4], the AC50 was 160 µM (active).
